Counter-ions that a name gives are not always drawn. ± gives the standard deviation of the averaged measurements.
test system: E. coli TESEC Mtb DapB; test: growth (OD600 after 10 h); higher = more growth (less inhibition); conditions: arabinose induction (level): Low; compound 0.1 mM; raw OD600 reference: median of DMSO wells 0.227, cell-free background 0.041
Protocol: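 TESEC E. coli strains in which the native enzyme is deleted and replaced by arabinose-inducible Mtb Asd, DapB, CysH or TrpD, each grown in its selective medium. Strains were screened against the Prestwick library at 0.1 mM and 1% DMSO in 384-well format at low and high arabinose induction. Growth is read as OD600 after 10 h in triplicate.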

Question: For `Cc1onc(-c2c(F)cccc2Cl)c1C(=O)N[C@@H]1C(=O)N2[C@@H]1SC(C)(C)[C@@H]2C(=O)O` [Flucloxacillin sodium], which growth is on record?
Answer: Its growth is 0.259 ± 0.034.

Question: `CN(C/C=C/c1ccccc1)Cc1cccc2ccccc12` [Naftifine hydrochloride] was tested. Which growth did it give?
Answer: The growth was 0.133 ± 0.0053.

Question: For `COc1ccccc1Oc1c(NS(=O)(=O)c2ccc(C(C)(C)C)cc2)nc(-c2ncccn2)nc1OCCO` [Bosentan], which growth is on record?
Answer: The growth was 0.247 ± 0.051.

Question: `O=C(O)CCC(=O)Nc1ccc(S(=O)(=O)Nc2nccs2)cc1` [Succinylsulfathiazole] was tested. Which growth did it give?
Answer: Its growth is 0.258 ± 0.028.

Question: With `NC(=O)OCC(O)COc1ccc(Cl)cc1` (stereo not given) [Chlorphensin carbamate] as the compound, how does the growth read?
Answer: Its growth is 0.279 ± 0.041.

Question: `C(=C\c1ccccc1)/CN1CCN(C(c2ccccc2)c2ccccc2)CC1` [Cinnarizine] was tested. Which growth did it give?
Answer: Its growth is 0.223 ± 0.019.

Question: With `Cc1ccccc1OCC(O)CO` (stereo not given) [Mephenesin] as the compound, how does the growth read?
Answer: Its growth is 0.239 ± 0.02.

Question: `O=C(O)CN(CCN(CC(=O)O)CC(=O)O)CCN(CC(=O)O)CC(=O)O` [Pentetic acid] was tested. Which growth did it give?
Answer: Its growth is 0.0709 ± 0.0042.

Question: `CC(=O)OCC(=O)[C@@]1(OC(C)=O)[C@@H](C)C[C@H]2[C@@H]3C[C@H](F)C4=CC(=O)C=C[C@]4(C)[C@@]3(F)[C@@H](O)C[C@@]21C` [Diflorasone Diacetate] was tested. Which growth did it give?
Answer: Its growth is 0.221 ± 0.0089.

Question: How did the growth turn out when `O=C1C(CC[S+]([O-])c2ccccc2)C(=O)N(c2ccccc2)N1c1ccccc1` (stereo not given) [Sulfinpyrazone] was run?
Answer: Its growth is 0.203 ± 0.023.

Question: With `O=C(CCNNC(=O)c1ccncc1)NCc1ccccc1` [Nialamide] as the compound, how does the growth read?
Answer: Its growth is 0.249 ± 0.014.

Question: How did the growth turn out when `C[N+]1(C)CCC(=C(c2ccccc2)c2ccccc2)CC1` [Diphemanil methylsulfate] was run?
Answer: Its growth is 0.25 ± 0.028.

Question: For `Cc1ccc(C)c(OCCCC(C)(C)C(=O)O)c1` [Gemfibrozil], which growth is on record?
Answer: The growth was 0.195 ± 0.055.

Question: For `O=C1CCc2cc(OCCCCc3nnnn3C3CCCCC3)ccc2N1` [Cilostazol], which growth is on record?
Answer: Its growth is 0.181 ± 0.0043.

Question: `COc1cc(C(=O)NCc2ccc(OCCN(C)C)cc2)cc(OC)c1OC` [Trimethobenzamide hydrochloride] was tested. Which growth did it give?
Answer: The growth was 0.253 ± 0.018.

Question: Which growth does the source give for `Cc1nnc(SCC2=C(C(=O)O)N3C(=O)[C@@H](NC(=O)Cn4cnnn4)[C@H]3SC2)s1` [Cefazolin sodium salt] here?
Answer: Its growth is 0.237 ± 0.019.

Question: How did the growth turn out when `N#Cc1ccc(C(c2ccc(C#N)cc2)n2cncn2)cc1` [Letrozole] was run?
Answer: The growth was 0.24 ± 0.032.

Question: `CCOc1nc2cccc(C(=O)O)c2n1Cc1ccc(-c2ccccc2-c2nnn[nH]2)cc1` [Candesartan] was tested. Which growth did it give?
Answer: Its growth is 0.205 ± 0.024.

Question: Which growth does the source give for `CC(CNC1CCCCC1)OC(=O)c1ccccc1` (stereo not given) [Hexylcaine hydrochloride] here?
Answer: The growth was 0.233 ± 0.024.

Question: `C#C[C@]1(O)CC[C@H]2[C@@H]3CCC4=Cc5oncc5C[C@]4(C)[C@H]3CC[C@@]21C` [Danazol] was tested. Which growth did it give?
Answer: Its growth is 0.176 ± 0.0079.

Question: For `CC1CC(OC(=O)c2ccccc2O)CC(C)(C)C1` (stereo not given) [Homosalate], which growth is on record?
Answer: The growth was 0.205 ± 0.027.

Question: `CCOc1ccc2c(c1)C(C)=CC(C)(C)N2` [Ethoxyquin] was tested. Which growth did it give?
Answer: The growth was 0.205 ± 0.024.

Question: For `CN(C)CCN(Cc1ccc(Cl)cc1)c1ccccn1` [Chloropyramine hydrochloride], which growth is on record?
Answer: Its growth is 0.208 ± 0.016.

Question: How did the growth turn out when `COc1ccc([C@@H]2CC(=O)c3c(O)cc(O[C@@H]4O[C@H](CO[C@@H]5O[C@@H](C)[C@H](O)[C@@H](O)[C@H]5O)[C@@H](O)[C@H](O)[C@H]4O)cc3O2)cc1O` [Hesperidin] was run?
Answer: Its growth is 0.251 ± 0.034.

Question: With `CO[C@H]1C[C@H](O[C@H]2[C@H](C)[C@@H](O[C@@H]3O[C@H](C)C[C@H](N(C)C)[C@H]3OC(C)=O)[C@@H](C)C[C@@]3(CO3)C(=O)[C@H](C)[C@@H](OC(C)=O)[C@@H](C)[C@@H](C)OC(=O)[C@@H]2C)O[C@@H](C)[C@@H]1OC(C)=O` [Troleandomycin] as the compound, how does the growth read?
Answer: The growth was 0.156 ± 0.0093.

Question: `CCCCCN(CCCCC)C(=O)C(CCC(=O)O)NC(=O)c1ccc(Cl)c(Cl)c1` (stereo not given) [Lorglumide sodium salt] was tested. Which growth did it give?
Answer: Its growth is 0.243 ± 0.015.

Question: `CC(Oc1ccccc1)C(=O)N[C@@H]1C(=O)N2[C@@H]1SC(C)(C)[C@@H]2C(=O)O` (stereo not given in full) [Phenethicillin potassium salt] was tested. Which growth did it give?
Answer: The growth was 0.249 ± 0.02.

Question: How did the growth turn out when `C#C[C@]1(O)CC[C@H]2[C@@H]3CCC4=CC(=O)CC[C@@H]4[C@H]3CC[C@@]21C` [Norethindrone] was run?
Answer: Its growth is 0.21 ± 0.042.

Question: Which growth does the source give for `CC[C@H](C)[C@H](N)C1=N[C@H](C(=O)N[C@@H](CC(C)C)C(=O)N[C@H](CCC(=O)O)C(=O)N[C@H](C(=O)N[C@H]2CCCCNC(=O)[C@H](CC(N)=O)NC(=O)[C@@H](CC(=O)O)NC(=O)[C@H](Cc3cnc[nH]3)NC(=O)[C@@H](Cc3ccccc3)NC(=O)[C@H]([C@@H](C)CC)NC(=O)[C@@H](CCCN)NC2=O)[C@@H](C)CC)CS1` [Bacitracin] here?
Answer: The growth was 0.243 ± 0.028.

Question: `CN(C)CC/C=C1/c2ccccc2COc2ccc(CC(=O)O)cc21` [Olopatadine hydrochloride] was tested. Which growth did it give?
Answer: The growth was 0.233 ± 0.015.

Question: `C[C@]12CCC(=O)C=C1C=C[C@@H]1[C@@H]2CC[C@@]2(C)[C@H]1CC[C@@]21CCC(=O)O1` [Canrenone] was tested. Which growth did it give?
Answer: Its growth is 0.174 ± 0.0092.

Question: For `CCC(C)n1ncn(-c2ccc(N3CCN(c4ccc(OCC5COC(Cn6cncn6)(c6ccc(Cl)cc6Cl)O5)cc4)CC3)cc2)c1=O` (stereo not given) [Itraconazole], which growth is on record?
Answer: The growth was 0.217 ± 0.017.

Question: For `CCCOc1ccc(C(=O)OCCN(CC)CC)cc1N` [Proparacaine hydrochloride], which growth is on record?
Answer: Its growth is 0.231 ± 0.021.

Question: With `COc1ccc([C@@H]2Sc3ccccc3N(CCN(C)C)C(=O)[C@@H]2OC(C)=O)cc1` [Diltiazem hydrochloride] as the compound, how does the growth read?
Answer: Its growth is 0.211 ± 0.056.

Question: Which growth does the source give for `CCc1cccc2c3c([nH]c12)C(CC)(CC(=O)O)OCC3` (stereo not given) [Etodolac] here?
Answer: The growth was 0.261 ± 0.033.

Question: How did the growth turn out when `N=C(N)NC(=O)c1nc(Cl)c(N)nc1N` [Amiloride hydrochloride dihydrate] was run?
Answer: Its growth is 0.278 ± 0.035.

Question: `N=C(N)c1ccc(OCCCCCOc2ccc(C(=N)N)cc2)cc1` [Pentamidine isethionate] was tested. Which growth did it give?
Answer: Its growth is 0.0531 ± 0.0065.

Question: `COc1ccccc1O` [Guaiacol] was tested. Which growth did it give?
Answer: The growth was 0.202 ± 0.028.

Question: How did the growth turn out when `CN(C)CCOC1=Cc2ccccc2Sc2ccc(Cl)cc21` [Zotepine] was run?
Answer: The growth was 0.1696 ± 0.0015.

Question: With `CC(=O)N[C@@H](CS)C(=O)O` [Acetylcysteine] as the compound, how does the growth read?
Answer: Its growth is 0.232 ± 0.053.

Reference: the supplement of paper PMC9262897, “Low-cost anti-mycobacterial drug discovery using engineered E. coli” (Nature Communications, 2022)
